Each structure is given as a SMILES string. Calls of active or inactive are those of the source.

The record followed here is PubChem BioAssay.

Assay [1] can be described thus: small molecules captured by biotinylated probe aFSTL3 – biochemical, small-molecule microarray, fluorescence 635/667, stem cell growth factor project, primary screen (AID 1064).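 Also: measures binding of the biotinylated anti-FSTL3 antibody to printed compounds.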 Particulars: higher = more signal.
Assay [2] can be described thus: binders from COS7 lysate, DM2A8 probe, primary screen, torsin A project, cell lysate, small-molecule microarray, fluorescence 635/667 (AID 1065). The settings on record: higher = more signal, COS7 lysate expressing mutant human TOR1A.
Assay [3] can be described thus: small molecules captured by biotinylated probe aFGF2 – biochemical, small-molecule microarray, fluorescence 635/667, stem cell growth factor project, primary screen (AID 1067).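 Also: measures binding of biotinylated aFGF2 protein to printed compounds on slides; z-score merges feature fluorescence and signal-to-noise across triplicate slides.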 Particulars: higher = more signal.
Assay [4] in a line: small molecules captured by biotinylated probe aFGF10 – biochemical, small-molecule microarray, fluorescence 635/667, stem cell growth factor project, primary screen (AID 1071).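 Also: score merges 667 nm spot intensity and signal to noise from triplicate slides.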 Particulars: higher = more signal.
Assay [5] addresses Neurogenic locus notch homolog protein 2 (Homo sapiens) (UniProt Q04721). Put plainly: small molecules binding Notch2 protein – biochemical, small-molecule microarray, 635 nm fluorescence, stem cell growth factors, primary screen (AID 1073). The settings on record: higher = more signal.
Assay [6] addresses Pro-neuregulin-1, membrane-bound isoform (Homo sapiens) (UniProt Q02297). Put plainly: small molecules binding neuregulin-1 protein – biochemical, small-molecule microarray, fluorescence 635/667, psychiatric disease protein project, primary screen (AID 1075).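 Also: score combines 667 nm spot fluorescence with signal to noise.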 The settings on record: NRG1 binding, 635 nm fluorescence, higher = more signal.
Assay [7] deals with Neuregulin-1 EGF-like domain. Put plainly: small molecules binding NRG1 EGF domain – biochemical, small-molecule microarray, 635 nm fluorescence, primary screen (AID 1081).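 Also: binding of the protein to compounds printed on small-molecule microarray slides.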 The settings on record: higher = more signal.
A short description of assay [8]: FRG1 expression reporter modulators in myotubes – cell-based, C2C12 myotubes, firefly/Renilla luciferase, luminescence, FRG1 inhibition for FSHD, primary screen (AID 1084). The settings on record: FRG1 promoter luciferase, higher = more signal, called active from +8 up or from −8 down.
A short description of assay [9]: small molecules captured by biotinylated probe aFST – biochemical, small-molecule microarray, fluorescence 635/667, stem cell growth factor project, primary screen (AID 1086).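 Also: score merges 667 nm fluorescence with signal-to-noise of each printed compound spot.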 Particulars: higher = more signal.
The nature of assay [10]: binders of probe aHhip on microarray, primary screen, stem cell growth factor project, biochemical, small-molecule microarray, fluorescence 635/667 (AID 1087).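 Also: score merges spot fluorescence at 667nm with spot signal to noise ratio.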 Particulars: higher = more signal.
In assay [11] the test system is PRMT1 (protein arginine N-methyltransferase 1). Briefly: small molecules binding arginine methyltransferase PRMT1 – biochemical, small-molecule microarray, 635 nm fluorescence, primary screen (AID 1088).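 Also: binding of Prmt1 protein to compounds spotted on small-molecule microarray slides.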 The settings on record: higher = more signal.
Assay [12] can be described thus: growth effects on S. cerevisiae YJM789 – YJM789 clinical isolate, OD600, 24 h, basal, primary screen (AID 1089).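 Also: growth of clinical yeast isolate S. cerevisiae YJM 789 seeded 1000 cells per well; test concentration not given here.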 The settings on record: higher = more signal, called active from +8 up or from −8 down.
Assay [13] is described as follows: S. pombe growth modifiers, basal conditions – strain 972, OD600, 24 h, no modulator, primary screen (AID 1090).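 Also: basal condition with compound alone and no growth modifier present; test concentration not given here.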 Particulars: S. pombe 972 growth, higher = more signal, called active from +8 up or from −8 down.
A short description of assay [14]: budding yeast growth modifiers under rapamycin – strain BY4716, OD600, 96 h, primary screen (AID 1091). Also: test concentration not given here. The settings on record: S. cerevisiae BY4716 + rapamycin, higher = more signal, called active from +8 up or from −8 down.
The target in assay [15] is Torsin-1A-interacting protein 2 (Homo sapiens) (UniProt Q8NFQ8). Briefly: small molecules binding lysate-expressed LULL1 – cell lysate, human LULL1 lysate, 635/667 nm fluorescence, primary screen (AID 1092).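 Also: probe is lysate of COS7 cells overexpressing human LULL1; score merges per-feature 667 nm fluorescence with signal-to-noise.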 Particulars: small-molecule microarray, hLULL1 lysate binding, 635 nm fluorescence; higher = more signal.
Torsin-1A-interacting protein 2 (Homo sapiens), sequence (Q8NFQ8 whole entry, looked up): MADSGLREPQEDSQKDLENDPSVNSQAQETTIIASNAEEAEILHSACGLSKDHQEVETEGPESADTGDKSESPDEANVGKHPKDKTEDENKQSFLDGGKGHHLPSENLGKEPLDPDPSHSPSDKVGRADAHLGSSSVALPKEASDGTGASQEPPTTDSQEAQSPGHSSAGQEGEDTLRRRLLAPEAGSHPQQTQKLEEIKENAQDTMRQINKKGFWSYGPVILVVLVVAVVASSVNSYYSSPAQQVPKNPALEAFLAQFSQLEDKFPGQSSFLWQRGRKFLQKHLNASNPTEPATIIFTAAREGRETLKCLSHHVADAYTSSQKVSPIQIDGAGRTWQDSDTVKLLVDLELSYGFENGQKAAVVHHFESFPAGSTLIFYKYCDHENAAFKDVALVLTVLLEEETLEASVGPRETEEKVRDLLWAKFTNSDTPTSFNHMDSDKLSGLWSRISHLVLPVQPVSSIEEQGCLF
The nature of assay [16]: optical density change of DRC41 E. coli – strain DRC41, OD650, 24 h, E. coli filamentation project, primary screen (AID 1093).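 Also: MC1000 strain lacking acrAB efflux and sulA so SOS filamentation is blocked; test concentration not given here.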 The settings on record: E. coli DRC41 growth, higher = more signal, called active from +8 up or from −8 down.
Assay [17] can be described thus: probe aLefty2 binding to arrayed compounds – biochemical, biotinylated probe, 635/667 nm fluorescence, primary screen (AID 1094).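 Also: score merges spot fluorescence near 667 nm with spot signal-to-noise ratio.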 Particulars: small-molecule microarray, higher = more signal.
Assay [18] has as its system Noggin (protein binding on small-molecule microarray). Briefly: small molecules binding Noggin protein – biochemical, 635/667 nm fluorescence, primary screen (AID 1095).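 Also: score merges 667 nm feature fluorescence with signal to noise over triplicate slides.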 Particulars: 635 nm fluorescence, higher = more signal.
Assay [19] deals with Neurogenic locus notch homolog protein 3 (Homo sapiens) (UniProt Q9UM47). Briefly: small molecules binding NOTCH3 protein – biochemical, 635/667 nm fluorescence, primary screen (AID 1096). The settings on record: small-molecule microarray, 635 nm fluorescence, higher = more signal.
Neurogenic locus notch homolog protein 3 (Homo sapiens), sequence (Q9UM47 whole entry, looked up): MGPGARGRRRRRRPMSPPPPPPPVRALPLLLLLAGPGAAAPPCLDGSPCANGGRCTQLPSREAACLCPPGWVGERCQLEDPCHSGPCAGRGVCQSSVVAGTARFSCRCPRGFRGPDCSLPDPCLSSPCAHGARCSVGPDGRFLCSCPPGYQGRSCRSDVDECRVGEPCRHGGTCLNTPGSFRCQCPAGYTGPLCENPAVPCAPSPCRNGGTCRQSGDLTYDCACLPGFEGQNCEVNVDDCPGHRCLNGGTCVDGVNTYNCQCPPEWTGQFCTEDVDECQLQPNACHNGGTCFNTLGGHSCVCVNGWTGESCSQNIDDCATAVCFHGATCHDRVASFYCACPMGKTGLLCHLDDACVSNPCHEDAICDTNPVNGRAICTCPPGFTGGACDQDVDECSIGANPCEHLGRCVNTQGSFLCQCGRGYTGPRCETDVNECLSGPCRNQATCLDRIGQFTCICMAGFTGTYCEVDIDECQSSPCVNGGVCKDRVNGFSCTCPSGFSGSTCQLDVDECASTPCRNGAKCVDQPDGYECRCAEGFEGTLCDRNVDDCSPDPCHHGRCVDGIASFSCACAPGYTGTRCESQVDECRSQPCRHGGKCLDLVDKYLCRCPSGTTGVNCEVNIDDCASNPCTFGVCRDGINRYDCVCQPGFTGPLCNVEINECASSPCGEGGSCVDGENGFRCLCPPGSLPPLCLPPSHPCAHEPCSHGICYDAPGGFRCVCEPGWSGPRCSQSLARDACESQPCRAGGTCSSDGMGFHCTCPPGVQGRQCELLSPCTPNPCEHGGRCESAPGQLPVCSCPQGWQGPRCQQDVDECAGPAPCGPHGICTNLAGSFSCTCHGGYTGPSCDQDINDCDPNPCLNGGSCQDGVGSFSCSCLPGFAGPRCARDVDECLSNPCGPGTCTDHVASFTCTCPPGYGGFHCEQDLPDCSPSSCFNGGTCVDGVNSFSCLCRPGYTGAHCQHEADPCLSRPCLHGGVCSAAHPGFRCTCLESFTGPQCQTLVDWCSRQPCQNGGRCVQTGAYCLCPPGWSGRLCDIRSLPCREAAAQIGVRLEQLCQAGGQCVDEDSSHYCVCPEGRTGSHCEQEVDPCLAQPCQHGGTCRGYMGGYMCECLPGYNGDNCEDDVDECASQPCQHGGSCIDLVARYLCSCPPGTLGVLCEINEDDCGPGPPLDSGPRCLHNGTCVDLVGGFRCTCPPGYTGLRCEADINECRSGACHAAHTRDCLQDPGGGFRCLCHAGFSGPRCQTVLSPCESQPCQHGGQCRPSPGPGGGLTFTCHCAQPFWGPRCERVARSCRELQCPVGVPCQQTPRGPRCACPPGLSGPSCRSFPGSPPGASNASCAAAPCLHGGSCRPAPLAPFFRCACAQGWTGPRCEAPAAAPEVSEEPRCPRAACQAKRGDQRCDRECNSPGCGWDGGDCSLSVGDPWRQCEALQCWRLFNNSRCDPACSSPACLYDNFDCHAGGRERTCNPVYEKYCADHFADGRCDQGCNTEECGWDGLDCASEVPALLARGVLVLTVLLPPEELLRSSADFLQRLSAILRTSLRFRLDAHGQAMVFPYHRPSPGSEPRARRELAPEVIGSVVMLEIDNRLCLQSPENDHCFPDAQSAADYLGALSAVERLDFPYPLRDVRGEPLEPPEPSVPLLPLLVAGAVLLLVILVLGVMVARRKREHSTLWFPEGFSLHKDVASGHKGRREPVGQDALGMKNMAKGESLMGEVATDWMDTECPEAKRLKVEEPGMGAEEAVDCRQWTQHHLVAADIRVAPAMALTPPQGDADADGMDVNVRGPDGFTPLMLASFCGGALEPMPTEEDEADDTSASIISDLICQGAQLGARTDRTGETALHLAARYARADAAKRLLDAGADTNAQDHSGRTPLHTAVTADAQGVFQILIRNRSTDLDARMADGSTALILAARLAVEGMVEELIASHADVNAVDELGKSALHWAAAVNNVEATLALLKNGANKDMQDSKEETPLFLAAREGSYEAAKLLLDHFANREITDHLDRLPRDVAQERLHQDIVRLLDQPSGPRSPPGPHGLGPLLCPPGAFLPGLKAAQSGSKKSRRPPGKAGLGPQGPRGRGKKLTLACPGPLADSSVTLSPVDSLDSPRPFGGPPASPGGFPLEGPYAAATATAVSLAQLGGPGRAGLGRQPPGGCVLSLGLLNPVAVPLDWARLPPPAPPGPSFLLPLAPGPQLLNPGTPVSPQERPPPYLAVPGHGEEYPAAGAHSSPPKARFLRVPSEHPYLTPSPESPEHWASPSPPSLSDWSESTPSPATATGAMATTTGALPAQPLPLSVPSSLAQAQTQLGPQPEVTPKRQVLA
Assay [20] in a line: probe aEGFR binding to arrayed compounds – biochemical, biotinylated probe, 635/667 nm fluorescence, primary screen (AID 1097).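 Also: probe is a biotinylated anti-EGFR antibody binding compounds printed on slides; score combines fluorescence near 667 nm and signal to noise of each spot.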 Particulars: small-molecule microarray, higher = more signal.

Pro-neuregulin-1, membrane-bound isoform (Homo sapiens), sequence (Q02297 whole entry, looked up, the tested form may be a part, canonical isoform): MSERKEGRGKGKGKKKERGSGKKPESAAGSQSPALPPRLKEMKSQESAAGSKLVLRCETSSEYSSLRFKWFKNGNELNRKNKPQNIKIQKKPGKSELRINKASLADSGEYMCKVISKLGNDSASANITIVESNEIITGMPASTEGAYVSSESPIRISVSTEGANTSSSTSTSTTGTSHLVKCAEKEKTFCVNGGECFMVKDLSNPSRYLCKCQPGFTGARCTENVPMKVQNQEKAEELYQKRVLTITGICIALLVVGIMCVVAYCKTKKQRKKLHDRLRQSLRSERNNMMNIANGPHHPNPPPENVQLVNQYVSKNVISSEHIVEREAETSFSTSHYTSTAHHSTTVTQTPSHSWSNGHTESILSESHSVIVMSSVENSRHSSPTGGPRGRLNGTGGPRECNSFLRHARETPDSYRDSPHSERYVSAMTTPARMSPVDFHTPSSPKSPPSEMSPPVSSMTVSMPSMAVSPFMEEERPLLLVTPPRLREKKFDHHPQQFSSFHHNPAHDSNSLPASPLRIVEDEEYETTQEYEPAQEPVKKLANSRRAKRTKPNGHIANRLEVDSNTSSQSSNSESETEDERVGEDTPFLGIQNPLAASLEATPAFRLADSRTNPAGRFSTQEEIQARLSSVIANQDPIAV

Turning to `CCCCN1CC=CC23O[C@@H]4/C=C\CCCOC(=O)C4[C@H]2C(=O)N(CCCCCO)[C@@H]3C1=O` (stereo not given in full), the composite z-score was 0.485 in [1]; -0.465 in assay [2]; -0.0985 in [3]; -0.0739 in assay [4]; -0.901 in assay [5]; -1.18 in assay [6]. In addition, the composite z-score was 1.26 in assay [7]; -0.804 in [9]; -0.249 in assay [10]; -1.13 in [11]; -0.42 in assay [15]; -0.188 in assay [17]. Also, the composite z-score was -1.16 in assay [18], -1.02 in assay [19] and -0.324 in assay [20]. Moreover, the z-score in assay [8] is 0.368 (inactive); in [12] it was -0.669 (inactive); in [13], -0.392 (inactive); in assay [14], -0.8 (inactive); in [16] it was -0.769 (inactive).
On to `O=C1O[C@H](c2ccccc2)[C@H](c2ccccc2)N2[C@H]1[C@@H](C(=O)NC[C@H](O)c1ccccc1)[C@]1(C(=O)Nc3ccc(C#CC4=CCCCC4)cc31)[C@H]2c1ccccc1OCCO`, for which the composite z-score in assay [1] was 0.185; in assay [2], 0.463; in [3], 0.0637; in assay [4] it was 0.496; in assay [5], 0.908; in assay [6] it was 0.298. For the same compound, the composite z-score was 1.07 in assay [7]; 0.599 in assay [9]; -0.0645 in assay [10]; 1.43 in [11]; 1.64 in assay [15]; 0.107 in [17]. The composite z-score in [18] came to 0.545; in [19], 0.786; in assay [20], 0.032. Further, the z-score was -0.341 (inactive) in assay [8]; 2.2 (inactive) in [12]; -0.874 (inactive) in assay [13]; 2.64 (inactive) in assay [14]; -0.0991 (inactive) in assay [16].
For the compound `COCCOC(=O)N1C(=O)[C@@]2(c3cc(C#CC4(O)CCCCCC4)ccc31)[C@H](C(=O)Nc1nc3ccccc3s1)[C@H]1C(=O)O[C@H](c3ccccc3)[C@H](c3ccccc3)N1[C@@H]2c1ccccc1OCCO`, the composite z-score in assay [1] was 0.184; in assay [2] it was 1.29; in assay [3], -0.0503; in [4] it was 0.94; in assay [5], 1; in [6], 1.54. In addition, the composite z-score in assay [7] was 1.29; in assay [9], 0.461; in assay [10], -0.0618; in [11] it was 1.55; in assay [15], 2.89; in [17] it was -0.0575. The composite z-score in [18] is 1.38; in [19], 1.11; in assay [20] it was 0.0857. Besides, the z-score in assay [8] was 1.86 (inactive); in [12], 0.976 (inactive); in assay [13], 0.249 (inactive); in assay [14] it was 2.12 (inactive); in assay [16] it was 1.26 (inactive).
With `CC(C)(C)OC(=O)CC[C@@]1(C(=O)N2CCCCC2)N=C(c2ccc(OCCCO)cc2)O[C@@H]1c1ccccc1`, the composite z-score in [1] was found to be 0.249; in assay [2], 0.615; in [3], 0.171; in assay [4] it was 0.783; in assay [5] it was 1.68; in assay [6], 1.72. For the same compound, the composite z-score is 1.23 in assay [7]; 1.12 in assay [9]; -0.0618 in [10]; 1.54 in assay [11]; 3.52 in [15]; 0.0215 in [17]. Moreover, the composite z-score was 0.318 in assay [18], 1.12 in assay [19] and -0.0053 in assay [20]. Besides, the z-score in [8] was -3.24 (inactive); in [12] it was -1.23 (inactive); in [13], -0.76 (inactive); in assay [14], -0.95 (inactive); in assay [16], -0.223 (inactive).
For the compound `COc1ccc([Si](C)(C)[C@@H]2[C@@H](CCO)O[C@]3(C(=O)N(Cc4cccc(N5CCOC5=O)c4)c4ccccc43)[C@H]2C)cc1`, the composite z-score is 0.0806 in assay [1]; 0.229 in [2]; -0.0704 in assay [3]; 0.289 in assay [4]; 1.03 in assay [5]; 0.775 in assay [6]. The composite z-score is 0.953 in assay [7]; 0.0855 in [9]; -0.156 in assay [10]; 1.42 in assay [11]; 0.97 in assay [15]; -0.0357 in [17]. Besides, the results for the composite z-score in assay [18], in assay [19] and in assay [20] were 0.825, 0.797 and -0.0564, respectively. For the same compound, the z-score in assay [8] is -1.65 (inactive); in assay [12], 4.03 (inactive); in assay [13], 0.643 (inactive); in assay [14] it was 37.8 (active); in [16], 0.516 (inactive).
